The list is not random: actives were taken first. Their share in the collection is about 7.6%.
KB-V1 MDR tox: KB-V1 MDR subline cytotoxicity | Potency, µM (top dose mostly 46.1 µM), most hits filed as cytotoxic | actives 3.4% (n = 400,000) | KB-V1 MDR cells viability, CellTiter-Glo, 72 h | AID 1347076; further: potency means the concentration at half of the fitted maximal effect; on the % scale 0 is the no-effect control and ±100 the full control effect; nearly all actives have a fitted effect of over 60% in size
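Following 72 h at 37 degrees C with compound, KB-V1 cell viability was read by CellTiter-Glo luminescence, medium being phenol-red-free DMEM plus 10% FBS; concentration-response parameters came from normalized, curve-fitted qHTS data.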
SW480 rereplic: DNA re-replication induction in SW480 cells; Potency, µM (highest dose often 46.1 µM), without a hit: at the highest dose re-replication activation, most hits filed as activators; actives 1.8% (n = 340,000); AID 624297; SW480 DNA re-replication, Hoechst DNA content imaging, 48 h; further: potency means the concentration at half of the fitted maximal effect; % of control where 0% means no effect; nearly all actives have a fitted effect of over 55% in size
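Compounds, transferred as 23 nL by pin tool, were incubated with cells for 48 hr; DNA content per nucleus was then quantified by Hoechst staining and fluorescence plate imaging.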
hERG WT inh: inhibitors of human wildtype KCNH2 potassium channel. Q12809. U2OS, BacMam KCNH2, thallium flux FluxOr; stronger effect = lower value. activity change, % at 1.84 µM. actives 0.37% (n = 340,000). AID 720551;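 active means maximum activity change below -70%; inconclusive means maximum activity change between -70% and -50%; inactive means maximum activity change above -50%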; further: on the % scale 0 is the no-effect control and ±100 the full control effect
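U2OS cells were transduced with wild-type KCNH2 virus (2.03 x 10^8 / mL) for 4 h at room temperature, then cultured overnight at 37 C. Thallium flux was read with FluxOr dye. Rate constants were normalized to DMSO controls.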
KCNH2 3.1 inh: KCNH2 3.1 (human) potassium channel inhibition. actives 0.95% (n = 340,000). U2OS KCNH2 3.1, thallium flux FluxOr; stronger effect = lower value. activity change, % (tested at about 1.8 µM);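 active means maximum activity change below -70%; inconclusive means maximum activity change from -70% to -50%; inactive means maximum activity change above -50%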;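 further: thallium influx rate constant from kinetic fluorescence after stimulation buffer; on the % scale 0 is the no-effect control and ±100 the full control effect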
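Measured as rate of thallium-driven FluxOr signal in transduced U2OS cells carrying the 3.1 channel, read kinetically for 2 min upon stimulation; values are rate constants scaled to DMSO control wells.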
MCF10A rereplic: inducers of DNA re-replication in MCF 10A breast cells; MCF 10A DNA re-replication, Hoechst nuclear intensity, 48 h; Potency, µM (series often up to 46.1 µM), for inactives: top-dose activity, positive = re-replication, most hits filed as activators; actives 2.9% (n = 350,000); further: potency means the concentration at half of the fitted maximal effect; % of control where 0% means no effect; nearly all actives have a fitted effect of over 50% in size
KB-3-1 tox: KB-3-1 parental cell cytotoxicity; Potency, µM (top dose mostly 46.1 µM), actives largely listed as cytotoxic; actives 1.4% (n = 400,000); KB-3-1 viability, CellTiter-Glo ATP luminescence, 72 h; further: potency means the concentration at half of the fitted maximal effect; on the % scale 0 is the no-effect control and ±100 the full control effect; nearly all actives have a fitted effect of over 60% in size
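Viability of parental KB-3-1 cells, measured by CellTiter-Glo luminescence, followed a 72 h incubation at 37 °C with pinned compounds in phenol-red-free DMEM containing 10% FBS.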
* marks the source's active call; other numbers are inactive results; i = inactive; ? = inconclusive; nt = no result given; ! = not confirmed by another sample. Unless noted, the call rests on the fitted dose curve; in most records, active means well fitted curve in the direction sought with a large enough effect; inconclusive means small, poorly fitted or top-dose-only effect, or another doubt; inactive means no such curve, though single readings can be large; an effect the other way counts as inactive or inconclusive.

SMILES	KB-V1 MDR tox	SW480 rereplic	hERG WT inh	KCNH2 3.1 inh	MCF10A rereplic	KB-3-1 tox
O=C(NC(Cc1ccccc1)c1ccc2c(c1)OCCCO2)c1ccccc1F (stereo not drawn)	16µM*	2%	27	-14	4%	i
CC(C)CC1NC(=O)N(CC(=O)NC2CCCc3ccccc32)C1=O (stereo not drawn)	i	-3%	10	6	1%	i
COCCNC(=O)C1CC(c2cccc([N+](=O)[O-])c2)=NO1 (stereo not drawn)	i	?	nt	-6	13%	i
N#CC1=C2SCC(O)(c3ccccc3)N2C(=O)CC1c1ccccc1 (stereo not drawn)	1.8µM*	12µM*	-9	-29	5.8µM*	1.3µM*
COc1ccc(-c2ccccc2)cc1NCc1ccc(OC)c(OC)c1	16µM*	-7%	0	6	11%	i
Cn1cc(-c2cc3n(n2)CCC(=O)N3CC(=O)NCc2ccccc2)c2ccccc21	i	nt	nt	nt	nt	i
N=c1ccn(Cc2ccc(Cl)cc2)cc1	i	10%	4	15	6%	4.6µM*
CCOC(=O)C(C)N1N=C(/C=C/c2ccc(C)cc2)CCC1=O (stereo not drawn)	16µM*	14%	-5	-4	16%	?
CC(=O)c1cccc(NC(=O)c2ccccc2N(Cc2ccccc2)S(C)(=O)=O)c1	i	-19%	11	3	2.3µM*	i
COc1ccc2cc3cc(C(=O)NC(C)C)oc3nc2c1	2.3µM*	-3%	4	-18	6%	i
CC(=O)N(CCC(c1ccco1)C(C)C)Cc1ccc(Cl)cc1 (stereo not drawn)	?	-3%	12	-15	4.1µM*	i
CC(=O)Nc1ccc(SC[C@H](Cc2ccccc2)N2CC[C@@H](N)CCC2=O)cc1	i	nt	nt	nt	nt	i
COc1ccc(C2C(C#N)=C(N)Nc3nc4ccccc4n32)cc1 (stereo not drawn)	i	-4%	-113*	11	-7%	i
O=C(NC1CCCC1)c1ccccc1-c1ccccc1	15µM*	0%	-4	-10	-32%	i
O=c1cc(-c2ccccc2)[nH]c2nc3ccccc3n12	?	10µM*	-1	-31	6.5µM*	?
CN(C)CCCNC(=O)C[C@H]1C[C@H](C(=O)N2CCCCC2)[C@@]2(CCc3ccccc3)c3[nH]c4cc(-c5ccco5)ccc4c3CCN2C1=O	?	6%	-34	5	?	?
Cc1ccc(C)c(N2N=C(C(=O)Nc3ccccc3N3CCCC3)CCC2=O)c1	?	?	-6	nt	21µM*	i
CCOc1cc(NC(=S)NCCCN2CCOCC2)c(OCC)cc1NC(=O)c1ccc(C)cc1	i	-17%	1	0	-1%	i
COc1cccc(-c2cnc3c(NC=O)cc(-c4ccc(S(C)(=O)=O)cc4)cn23)c1	?	nt	nt	nt	nt	i
CC(C)n1c(SCC(=O)NCc2ccco2)nc2c1c(=O)n(C)c(=O)n2C	i	-2%	-2	11	16µM*	i
CSc1nnc2c3ccccc3n(Cc3ccccc3)c2n1	i	-11%	-1	-1	-1%	i
CC(C)[C@H](NC(=O)[C@@H]1Cc2ccccc2CN1)C(=O)Nc1ccc2c(c1)OCO2	i	-2%	37	-24	-4%	i
FC(F)(F)c1ccc(CN2C[C@@H]3C(c4ccc(C(F)(F)F)cc4)C4(c5cccnc5)CC3(C4)[C@H]2c2ccccc2)cc1 (stereo partly drawn)	?	?	-2	-16	-38%	?
COc1ccccc1C(=O)Nc1ccccc1SC(=O)c1ccccc1OC	i	?	0	11	21µM*	?
CCN(CC)CCN1C(=O)C(=O)/C(=C(/O)c2ccc(S(=O)(=O)N3CCOCC3)cc2)C1c1ccc(C(C)(C)C)cc1 (stereo not drawn)	i	-28%	3	-7	6%	i
SMILES	KB-V1 MDR tox	SW480 rereplic	hERG WT inh	KCNH2 3.1 inh	MCF10A rereplic	KB-3-1 tox
CC(=O)c1cccc(-c2ccnc3c2CC(C(=O)Nc2ccc4c(c2)OCO4)O3)c1 (stereo not drawn)	?	nt	nt	nt	nt	6.5µM*
COc1ccc(Cn2c(C3CC3)nc3ccc(NC(=O)c4cccnc4)cc3c2=O)cc1	?	?	-1	8	1%	5.8µM*
O=C(NCc1ccccc1)C1CCCN(S(=O)(=O)c2cccc3nsnc23)C1 (stereo not drawn)	i	-7%	4	20	0%	i
COc1ccc(CN2CCC(n3nccc3NC(=O)CCc3ccccc3)CC2)c(C)c1C	i	-7%	0	-81*	-1%	i
CCn1nc(C(=O)NNC(=O)c2ccccc2)c2ccccc2c1=O	i	-9%	1	-4	-2%	i
O=C(NC1(Cc2ccccc2)CCN(CCc2cccs2)C1=O)c1ccccc1 (stereo not drawn)	i	-7%	7	28	8%	i
Fc1ccccc1CSc1nnc(-c2cnccn2)n1Cc1ccco1	18µM*	-93%	0	6	-59%	i
CN(C(=O)c1ccccc1Cl)c1ccccc1C(=O)NCCc1ccccc1	nt	11%	3	-11	0%	nt
CC(=O)c1ccc(NC(=O)C[n+]2ccc(N(C)C)cc2)cc1	?	1%	14	23	1%	?
Oc1cccc(C2c3[nH]c4ccccc4c3CCN2Cc2ccc3c(c2)CCO3)c1 (stereo not drawn)	18µM*	?	1	-27	16µM*	21µM*
CCOC(=O)c1cnc2c(cnn2CC)c1NN=C(C)C	nt	4%	nt	nt	?	nt
Cc1ccc(C)c(CSc2cn(CCNC(=O)c3cccs3)c3ccccc23)c1	i	nt	nt	nt	nt	i
CCC1=C[C@@H]2CN(C1)Cc1c([nH]c3ccccc13)[C@@](C(=O)OC)(c1cc3c(cc1OC)N(C)[C@H]1[C@@](O)(C(=O)OC)[C@H](OC(C)=O)[C@]4(CC)C=CCN5CC[C@]31[C@@H]54)C2	?	nt	nt	nt	nt	0.029µM*
CC(C)(C)c1ccc(-c2nnc(NC(=O)Nc3ccc4ccccc4c3)s2)cc1	i	nt	nt	nt	nt	?
Cc1ccc(-n2ncc3c(NC4CCCCCC4)ncnc32)cc1Cl	i	nt	nt	nt	nt	i
COc1cc2c(cc1OC)CN(C(=O)c1cccc(S(=O)(=O)N3CCc4ccccc43)c1)CC2	21µM*	25%	-20	-9	?	i
CCCCOc1ccc(C(=O)C(CN2CCOCC2)c2ccccc2)cc1 (stereo not drawn)	?	15µM*	-28	-1	?	?
CSc1nccc(-c2nn(-c3ccc(C)cc3)ccc2=O)n1	2.9µM*	13µM*	-4	-1	8.2µM*	5.2µM*
